Consider eight compounds from PubChem BioAssay (NCATS).

A short description of assay [1]: qHTS profiling of the MIPE4 collection as inhibitors of Plasmodium falciparum (HB3) proliferation (AID 743347; call rule not given here;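 also: plate controls were DMSO vehicle wells for no effect and artemisinin wells for full effect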). The settings on record: P. falciparum HB3 in erythrocytes, SYBR Green DNA, 72 h; at 28.5 µM (top of the series) unless noted. The gist of the method: (§1)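 Erythrocytes infected with P. falciparum (0.3% parasitemia, 2.5% hematocrit) incubated with compounds 72 h at 37 C, 5% CO2. Lysis with saponin/Triton buffer containing SYBR Green I, overnight at room temperature in the dark; DNA fluorescence (485/535 nm) normalised to 0.29 uM artemisinin and DMSO.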

Assay [2] in a line: High-throughput drug toxicity screening in the BPDCN cell line Gen2.2 (AID 1224824; call rule not given here;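 also: cells exposed to compounds for 48 h before reading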). To be noted: Gen2.2 BPDCN cells; at 45.8 µM (top of the series) unless noted. A digest of the protocol:
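Seed 500 exponentially growing Gen2.2 cells/well; add compounds by pin tool; incubate 48 h, 37 °C, 5% CO2; add CellTiter-Glo, 15 min RT; read luminescence. % activity vs DMSO (100%) and bortezomib (0%).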

A short description of assay [3]: High-throughput drug toxicity screening in the BPDCN cell line Cal-1 (AID 1224825; call rule not given here). The settings on record: Cal-1 BPDCN cell viability, qHTS; at 45.8 µM (top of the series) unless noted. A digest of the protocol: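 500 Cal-1 cells/well, RPMI + glutamine + 10% FBS (phenol red-free); cpd added by pin tool; 48 h, 37C, 5% CO2; CTG 15 min RT, lumi read. Normalised: DMSO 100%, bortezomib 9.2 uM 0%.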
For orientation: Quantitative high-throughput screening tests each substance at several concentrations.

Assay [4] in a line: qHTS assay for measurement of the activity of small molecule inhibitors on Zika virus induced Caspase-3 activity in human iPSC derived neural progenitor cells (hNPCs) (AID 1224857). Also: nearly all actives have a fitted effect of over 65% in size. Also: potency is read from the fitted curve at half-maximal effect. The gist of the method: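 hNPCs seeded 350 cells/well, cultured 16–20 h; compounds added 1 h before ZIKV (2 FFU/cell), 37 C 6 h. Caspase-Glo 3/7 luminescence after 30 min RT; % inhibition from induction scaled to uninfected (0%) and infected (100%) wells.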

Assay [5] in a line: qHTS assay for measurement of the activity of small molecule inhibitors on Zika virus induced Caspase-3 activity in human astrocytoma cells (AID 1224859).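 Also: plate controls were ZIKV-infected untreated cells for no effect and uninfected cells for full effect.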 A digest of the protocol:
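Luminescence read-out (Caspase-Glo 3/7, 30 min RT) of caspase activity in SNB-19 cells infected 6 h with ZIKV, 2 FFU/cell, after 1 h compound pretreatment; % inhibition from induction normalised to uninfected (0%) and infected (100%) wells.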

Assay [6] is described as follows: qHTS Screen of the MIPE 4.0 Collection Against Ewings Sarcoma (RDES) (AID 1259252). Also: nearly all actives have a fitted effect of over 35% in size. Also: potency is read from the fitted curve at half-maximal effect. A digest of the protocol:
(§2)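 After a 4 h attachment period in RPMI/5% FBS, cells were pin-dosed with test compounds; DMSO served as negative and 9.2 uM bortezomib (final) as positive control. Luminescent CellTiter-Glo signal at 48 h defined viability.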

Assay [7] can be described thus: qHTS Screen of the MIPE 4.0 Collection Against Ewings Sarcoma (TC71) (AID 1259253). Also: nearly all actives have a fitted effect of over 40% in size. Also: potency is read from the fitted curve at half-maximal effect. The gist of the method:
as §2

Assay [8] is described as follows: qHTS Screen of the MIPE 4.0 Collection Against Ewings Sarcoma (EW8) (AID 1259255). Also: nearly all actives have a fitted effect of over 35% in size. Also: potency is read from the fitted curve at half-maximal effect.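 As to viability: 100% = DMSO-treated cells and 0% = medium-only wells without cells.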 The gist of the method:
as §2

Assay [9] in a line: qHTS Screen of the MIPE 4.0 Collection Against Ewings Sarcoma (TC32) (AID 1259256).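 Also: 100% = DMSO-treated cells and 0% = medium-only wells without cells; nearly all actives have a fitted effect of over 45% in size.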 A digest of the protocol:
as §2

Assay [10] can be described thus: qHTS profiling of the MIPE4 collection as inhibitors of Plasmodium falciparum (3D7) proliferation (AID 743344; call rule not given here;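 also: scaled between DMSO vehicle wells and 0.29 µM artemisinin as full inhibition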). To be noted: P. falciparum 3D7 in erythrocytes, SYBR Green DNA fluorescence, 72 h; at 28.5 µM (top of the series) unless noted. The gist of the method: as §1
A short description of assay [11]: qHTS profiling of the MIPE4 collection as inhibitors of Plasmodium falciparum (DD2) proliferation (AID 743345; call rule not given here). The settings on record: P. falciparum Dd2 in erythrocytes, SYBR Green DNA, 72 h; at 28.5 µM (top of the series) unless noted. The gist of the method: as §1
Assay [12] is described as follows: qHTS profiling of the MIPE4 collection as inhibitors of Plasmodium falciparum (DD2) proliferation (Rep 2) (AID 743346; call rule not given here). The settings on record: P. falciparum Dd2 in erythrocytes, SYBR Green DNA, 72 h; at 28.5 µM (top of the series) unless noted. A digest of the protocol: as §1
A short description of assay [13]: qHTS profiling for inhibitors of Plasmodium falciparum (HB3) proliferation (AID 743324).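 Also: 100% = DMSO vehicle wells and 0% = artemisinin-treated control wells.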 To be noted: Plasmodium falciparum HB3 blood-stage proliferation; at 28.7 µM (top of the series) unless noted. A digest of the protocol: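 P. falciparum HB3 grown in erythrocytes (0.3% parasitemia, 2.5% hematocrit final) with compound for 72 h at 37 C, 5% CO2. Parasite DNA detected by SYBR Green after saponin/triton lysis overnight; normalized to 0.29 uM artemisinin and DMSO.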

Assay [14] in a line: Identifying Small Molecule Inhibitors of Pancreatic Cancer Stem Cells (A2780, Spheroid) (AID 1259357).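 Also: potency is read from the fitted curve at half-maximal effect; compound exposure lasted 48 h before the ATP luminescence read.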 To be noted: Potency: A2780 spheroid viability. A digest of the protocol: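 Cytotoxicity read by CellTiter-Glo luminescence after 48 h compound exposure at 37C; percent activity scaled between DMSO-treated cells and cell-free wells. Spheroid formats used cells pre-formed 14 days in stem cell media on hydrogel.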

The nature of assay [15]: Identifying Small Molecule Inhibitors of Pancreatic Cancer Stem Cells (SN12C, Adherent) (AID 1259358).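 Also: cell survival measured after 48 h of compound exposure.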 A digest of the protocol:
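Adherent (2D) versus sphere (3D) formats; spheres generated 14 d in SCM beforehand. Compound transferred by pin tool after 4 h, 48 h incubation, CellTiter-Glo endpoint.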

Results filed as inconclusive are left out. The source made the active and inactive calls. Unless noted, calls follow the shape of the dose curve; as a rule, active = well fitted curve in the direction sought with a large enough effect; inconclusive = small, poorly fitted or top-dose-only effect, or another doubt; inactive = no such curve, though single readings can be large; an effect the other way counts as inactive or inconclusive.

In turn, `CNC1[C@H](O)C(O[C@@H]2C(O)C(O[C@H]3O[C@H]([C@@H](C)NC)CC[C@H]3N)[C@@H](N)C[C@H]2N)OC[C@]1(C)O` (stereo not given in full) returned a growth, % of control in assay [1] of 99.6%. Moreover, in assay [2], the cell viability, % of control (lower = more cytotoxic) turned out to be 116%. In addition, the viability (% of control) in assay [3] was 101%. Also, the Potency in assay [4] was 18.7 µM (active). The Potency entry in [5], in assay [6], in [7], in assay [8] and in assay [9] was “inactive” each time.
`CC[C@H](NC(=O)[C@H](C)NC)C(=O)N1C[C@@H](O)C[C@H]1Cc1c(-c2[nH]c3cc(F)ccc3c2C[C@H]2C[C@H](O)CN2C(=O)[C@H](CC)NC(=O)[C@H](C)NC)[nH]c2cc(F)ccc12` registered a parasite growth, % of DMSO control in assay [10] of 4.9%. Also, the parasite growth remaining, % of DMSO control (lower = more inhibition) in assay [11] was 8.23%. Also, the parasite growth, % of control (lower = inhibition) in assay [12] turned out to be 6.15%. Besides, the growth, % of control in assay [1] is 6.85%. For the same compound, the cell viability, % of control (lower = more cytotoxic) in assay [2] was found to be 19.2%. Moreover, in [3], the viability (% of control) worked out at 7.23%. Also, the Potency entry in [4], in [5], in assay [6], in [7] and in assay [8] was “inactive” throughout.
`NC(=O)c1ncn([C@@H]2O[C@H](CO)[C@@H](O)[C@@H]2O)n1`: in [2], the cell viability, % of control (lower = more cytotoxic) is 109%. Besides, the viability (% of control) in [3] turned out to be 73.5%. Besides, the Potency result in assay [4], in [5], in assay [6], in assay [7] and in assay [8] was “inactive” throughout.
As to `Nc1ccc(-c2ccc3ncc4ccc(=O)n(-c5cccc(C(F)(F)F)c5)c4c3c2)cn1`, in [13], the remaining proliferation (% of control), lower = more inhibition was -1.3%. The same compound showed a parasite growth, % of DMSO control in [10] of 4.25%. Moreover, the parasite growth remaining, % of DMSO control (lower = more inhibition) in assay [11] turned out to be 5.9%. The compound further gave a parasite growth, % of control (lower = inhibition) in assay [12] of 9.23%. Further, the growth, % of control in assay [1] turned out to be 2.97%. In addition, the cell viability, % of control (lower = more cytotoxic) in [2] amounted to 6.66%. The viability (% of control) in assay [3] worked out at 3.86%. Further, the Potency result in [4], in assay [5] and in assay [15] was “inactive” in each case. Moreover, the Potency in [6] is 0.0148 µM (active); in assay [7] it was 0.0083 µM (active); in assay [8], 0.0066 µM (active); in assay [14], 0.743 µM (active).
In [10], `CC(C)=CCCC(C)=CCCC(C)=CCCC(C)=CCCC(C)=CCCC(C)=CCCC(C)=CCCC(C)=CCCC(C)=CCO` came in with a parasite growth, % of DMSO control of 95.7%. In assay [11], the parasite growth remaining, % of DMSO control (lower = more inhibition) worked out at 17.5%. In addition, the parasite growth, % of control (lower = inhibition) in assay [12] is 99.4%. In addition, the growth, % of control in [1] came out at 100%. In [2], the cell viability, % of control (lower = more cytotoxic) was determined as 132%. For the same compound, the viability (% of control) in assay [3] was determined as 121%. Further, the Potency entry in assay [4], in assay [5], in assay [6], in [7] and in [8] was “inactive” throughout.
Compound `C[C@@H]1C[C@H]2[C@@H]3CCC4=CC(=O)C=C[C@]4(C)[C@@]3(F)[C@@H](O)C[C@]2(C)[C@@]1(O)C(=O)CO` had a parasite growth, % of DMSO control in assay [10] of 55.8%. For the same compound, in assay [11], the parasite growth remaining, % of DMSO control (lower = more inhibition) worked out at 90.6%. This compound returned a parasite growth, % of control (lower = inhibition) in [12] of 60.4%. Also, in assay [1], the growth, % of control came to 9.35%. The cell viability, % of control (lower = more cytotoxic) in assay [2] amounted to 184%. Also, the viability (% of control) in assay [3] came to 55.5%. Further, the Potency result in assay [4], in assay [5], in assay [6], in [7], in [8] and in [9] was “inactive” each time.
In the case of `CCCC1OC2C[C@@H]3[C@H]4CCC5=CC(=O)C=C[C@]5(C)[C@H]4C(O)C[C@]3(C)[C@]2(C(=O)CO)O1` (stereo not given in full), the parasite growth, % of DMSO control in [10] came to 11.7%. Moreover, the parasite growth remaining, % of DMSO control (lower = more inhibition) in assay [11] was found to be 20.2%. The parasite growth, % of control (lower = inhibition) in assay [12] was 15.8%. Also, the cell viability, % of control (lower = more cytotoxic) in [2] is 12.2%. The viability (% of control) in assay [3] was 11.8%. The Potency entry in assay [4], in assay [5] and in assay [6] was “inactive” throughout. Also, the Potency is 13.2 µM (active) in [7] and 18.7 µM (active) in assay [8].
The compound `CC(=O)OCC(=O)[C@@]1(O)CC[C@H]2[C@@H]3CCC4=CC(=O)C=C[C@]4(C)[C@@H]3[C@@H](O)C[C@@]21C` had a parasite growth, % of DMSO control in assay [10] of 77.8%. In assay [11], the parasite growth remaining, % of DMSO control (lower = more inhibition) was found to be 102%. Moreover, the parasite growth, % of control (lower = inhibition) in assay [12] was determined as 81.3%. In [1], this compound displayed a growth, % of control of 80.7%. In addition, in [2], the cell viability, % of control (lower = more cytotoxic) was 165%. For the same compound, the viability (% of control) in assay [3] came to 58.1%. Besides, the Potency result in assay [4], in assay [5], in [6] and in [8] was “inactive” throughout. Besides, in assay [7], the Potency was 9.35 µM (active).
